Records with an inconclusive call do not appear. Activity calls are given as the source filed them. Calls follow the shape of the dose curve; as a rule, active = well fitted inhibition curve with a large enough effect; inconclusive = small, poorly fitted or top-dose-only effect; inactive = flat fitted curve, though single readings scatter. Non-standard residues stand in square brackets, D forms with d. Residues, ends and D or L forms follow the SMILES beside them. *: point of attachment. Nva = CCC[C@H](N)C(=O)O; Cbz = O=C(OCc1ccccc1)*
Tested on: MKL-1
Assay: qHTS assay to identify novel small-molecules to repurpose for Merkel cell carcinoma treatment (AID 1296009); also: nearly all actives have a fitted effect of over 60% in size
Details: MCC and control cell lines, CellTiter-Glo viability, 72 h; series mostly up to 46 µM; activity change, negative = cytotoxicity: at the top concentration
In short: (§1)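 Cells were incubated with compound for 72 hr at 37 degree celsius before CellTiter-Glo addition. Luminescence was normalized with no-cell wells as full cytotoxicity and DMSO as baseline.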
% is scaled to controls: 0 for no effect and ±100 for the full control effect; potency is read from the fitted curve at half-maximal effect.

Row | Structure (SMILES) | Potency | activity change, negative = cytotoxicity
1 | Cn1cnc(=N)c2[nH]cnc21 | 7.43 µM (active) | –
2 | COc1ccnc2[nH]cc(C(=O)C(=O)N3CCN(C(=O)c4ccccc4)C[C@@H]3C)c12 | – | -0.963% (inactive)
3 | C[C@](Cc1c[nH]c2ccccc12)(NC(=O)OC1C2CC3CC(C2)CC1C3)C(=O)NC[C@H](NC(=O)CCC(=O)O)c1ccccc1 (some centres undefined) | – | 1.41% (inactive)
4 | CC(=O)NCC(=O)N1[C@H]2CC[C@H]1c1cc(Nc3ncc(C(F)(F)F)c(NC4CCC4)n3)ccc12 | 0.209 µM (active) | –
5 | Cc1noc(-c2ccc(CSCCC(=O)O)cc2)c1NC(=O)OC(C)c1ccccc1Cl (centres undefined) | – | -2.35% (inactive)
6 | CC(C(C)N1CC(=O)NC(=O)C1)N1CC(=O)NC(=O)C1 (centres undefined) | – | -0.0341% (inactive)
7 | CC(=O)NC(CS)C(=O)O (centres undefined) | – | -8.65% (inactive)
8 | O=S(=O)(O)CCSSCCS(=O)(=O)O | – | 8.95% (inactive)
9 | O=C(O)C=Cc1ccc(Cn2ccnc2)cc1 | – | 3.96% (inactive)
10 | CC(=O)O[C@H]1C[C@@H]2CC[C@H]3[C@H]4C[C@H]([N+]5(C)CCCCC5)[C@@H](OC(C)=O)[C@@]4(C)CC[C@@H]3[C@@]2(C)C[C@H]1N1CCCCC1 | – | -2.99% (inactive)
11 | CC(C)(O)CC[C@@H](O)[C@](C)(O)[C@H]1CC[C@@]2(O)C3=CC(=O)[C@@H]4C[C@@H](O)[C@@H](O)C[C@]4(C)[C@@H]3CC[C@]12C | – | -8.28% (inactive)
12 | CC1(C)CC(O)CC(C)(C)N1[O] | – | 5.88% (inactive)
13 | COc1ccc(C(C)=O)c(O)c1 | – | -0.812% (inactive)
14 | COc1cc(OC)c(NC(=O)Nc2cc(C)on2)cc1Cl | – | -1.99% (inactive)
15 | Cc1cc(C(=O)NOCCO)c(Nc2ccc(I)cc2F)n(C)c1=O | – | 1.94% (inactive)
16 | NC(=O)c1ncn([C@@H]2O[C@H](CO)[C@@H](O)[C@@H]2O)c1O | – | -4.85% (inactive)
17 | CN1[C@H]2CC(OC(=O)[C@@H](CO)c3ccccc3)C[C@H]1[C@H]1O[C@H]12 (some centres undefined) | – | 0.436% [at 16.1 µM] (inactive)
18 | CC(Oc1ccc(O)cc1)(P(=O)(O)O)P(=O)(O)O | – | -15.2% (inactive)
19 | O=C(O)CCCCCC(=O)NN=C1CCCC1 | – | -3.22% (inactive)

Row | Structure (SMILES) | Potency | activity change, negative = cytotoxicity
20 | C[C@@H](NCc1cc2ccccc2[nH]1)c1cccc2ccccc12 | – | -7.2% (inactive)
21 | CCC[C@@H](C=O)NC(=O)[C@H](CC(C)C)NC(=O)[C@H](CC(C)C)NC(=O)OCc1ccccc1 (Cbz-Leu-Leu-[Nva]-aldehyde) | 1.32 µM (active) | –
22 | CC(=O)[C@]1(O)Cc2c(O)c3c(c(O)c2[C@@H](O[C@H]2C[C@H](N)[C@@H](O)[C@H](C)O2)C1)C(=O)c1ccccc1C3=O | 0.148 µM (active) | –
23 | CO[C@@H]1[C@@H](O)[C@H](O)[C@@H](n2c3c(Cl)cccc3c3c4c(c5c6cccc(Cl)c6[nH]c5c32)C(=O)NC4=O)O[C@@H]1CO | 0.332 µM (active) | –
24 | CCN(CC)CCNC(=O)c1c(C)[nH]c(C=C2C(=O)Nc3ccc(F)cc32)c1C | 12.1 µM (active) | –
25 | NC1=N[C@H]2[C@H](CS[C@H]2CCCCC(=O)O)N1 | – | 11% [at 16.1 µM] (inactive)
26 | c1coc(CNc2ncnc3nc[nH]c23)c1 | – | -4.01% (inactive)
27 | CCCNC(=O)[C@H]1O[C@H]1C(=O)N[C@H](C(=O)N1CCC[C@@H]1C(=O)OC)C(C)CC (some centres undefined) | 5.26 µM (active) | –
28 | CC[C@@]1([C@@H]2O[C@@H]([C@H]3O[C@@](O)(CO)[C@H](C)C[C@H]3C)C[C@H]2C)CC[C@H]([C@]2(C)CC[C@]3(C[C@H](O)[C@@H](C)[C@@H]([C@@H](C)[C@@H](OC)[C@H](C)C(=O)O)O3)O2)O1 | 0.512 µM (active) | –
29 | CC(=O)O[C@@]12CO[C@H]1C[C@H](O)[C@@]1(C)C(=O)[C@H](O)C3=C(C)[C@@H](OC(=O)C(O)[C@@H](NC(=O)OC(C)(C)C)c4ccccc4)C[C@@](O)([C@@H](OC(=O)c4ccccc4)[C@@H]21)C3(C)C (some centres undefined) | – | -21.9% (inactive)
30 | N#Cc1cc(NC(=O)Nc2nnc(-c3ccncc3)s2)ccc1-c1cn[nH]c1 | – | 3.25% (inactive)
31 | C=C1C(=O)O[C@H]2[C@@H]1CCC(C)=CCC[C@@]1(C)O[C@@H]21 | 7.43 µM (active) | –
32 | C[C@H](NCc1ccc2c(c1)nc(NC(=O)c1ccc(-c3cn[nH]c3)s1)n2CCc1ccccc1)C(C)(C)C | 2.35 µM (active) | –
33 | CCCCCCCN(CC)CCCC(O)c1ccc(NS(C)(=O)=O)cc1 (centres undefined) | – | 4.03% (inactive)
34 | O=C(O)C[C@H](O)C[C@H](O)C=Cc1c(C2CC2)nc2ccccc2c1-c1ccc(F)cc1 | 5.9 µM (active) | –
35 | O=C(CCCCCCC(=O)Nc1cccnc1)NO | 7.43 µM (active) | –
36 | O=C(C=CC#Cc1cccc(NS(=O)(=O)c2ccccc2)c1)NO | 3.72 µM (active) | –
37 | C=C(C)[C@@H]1CC[C@]2(C(=O)O)CC[C@]3(C)[C@H](CC[C@@H]4[C@@]5(C)CC[C@H](O)C(C)(C)[C@@H]5CC[C@]43C)[C@@H]12 | – | -3.75% (inactive)

Tested on: MKL-2
Assay: as above
Details: MCC and control cell lines, CellTiter-Glo viability, 72 h; series mostly up to 46 µM; activity change, negative = cytotoxicity: at the top concentration
In short: as §1

Row | Structure (SMILES) | Potency | activity change, negative = cytotoxicity
38 | Cn1cnc(=N)c2[nH]cnc21 | 0.209 µM (active) | –
39 | COc1ccnc2[nH]cc(C(=O)C(=O)N3CCN(C(=O)c4ccccc4)C[C@@H]3C)c12 | – | 17.4% (inactive)
40 | C[C@](Cc1c[nH]c2ccccc12)(NC(=O)OC1C2CC3CC(C2)CC1C3)C(=O)NC[C@H](NC(=O)CCC(=O)O)c1ccccc1 (some centres undefined) | – | 10.3% (inactive)
41 | CC(=O)NCC(=O)N1[C@H]2CC[C@H]1c1cc(Nc3ncc(C(F)(F)F)c(NC4CCC4)n3)ccc12 | 23.5 µM (active) | –
42 | Cc1noc(-c2ccc(CSCCC(=O)O)cc2)c1NC(=O)OC(C)c1ccccc1Cl (centres undefined) | – | -27.8% (inactive)
43 | CC(C(C)N1CC(=O)NC(=O)C1)N1CC(=O)NC(=O)C1 (centres undefined) | – | -13% (inactive)
44 | CC(=O)NC(CS)C(=O)O (centres undefined) | – | -12.7% (inactive)
45 | O=S(=O)(O)CCSSCCS(=O)(=O)O | – | 19.5% (inactive)
46 | O=C(O)C=Cc1ccc(Cn2ccnc2)cc1 | – | 10.5% (inactive)
47 | CC(=O)O[C@H]1C[C@@H]2CC[C@H]3[C@H]4C[C@H]([N+]5(C)CCCCC5)[C@@H](OC(C)=O)[C@@]4(C)CC[C@@H]3[C@@]2(C)C[C@H]1N1CCCCC1 | – | -6.33% (inactive)
48 | CC(C)(O)CC[C@@H](O)[C@](C)(O)[C@H]1CC[C@@]2(O)C3=CC(=O)[C@@H]4C[C@@H](O)[C@@H](O)C[C@]4(C)[C@@H]3CC[C@]12C | – | -21.6% (inactive)
49 | CC1(C)CC(O)CC(C)(C)N1[O] | – | 12.1% (inactive)
50 | COc1ccc(C(C)=O)c(O)c1 | – | -6.77% (inactive)
51 | COc1cc(OC)c(NC(=O)Nc2cc(C)on2)cc1Cl | – | 3.23% (inactive)
52 | Cc1cc(C(=O)NOCCO)c(Nc2ccc(I)cc2F)n(C)c1=O | – | -3.4% (inactive)
53 | NC(=O)c1ncn([C@@H]2O[C@H](CO)[C@@H](O)[C@@H]2O)c1O | – | -7.48% (inactive)
54 | CN1[C@H]2CC(OC(=O)[C@@H](CO)c3ccccc3)C[C@H]1[C@H]1O[C@H]12 (some centres undefined) | – | 25.1% [at 16.1 µM] (inactive)
55 | CC(Oc1ccc(O)cc1)(P(=O)(O)O)P(=O)(O)O | – | 1.15% (inactive)
56 | O=C(O)CCCCCC(=O)NN=C1CCCC1 | – | 8.03% (inactive)

Row | Structure (SMILES) | Potency | activity change, negative = cytotoxicity
57 | C[C@@H](NCc1cc2ccccc2[nH]1)c1cccc2ccccc12 | – | -9.28% (inactive)
58 | CCC[C@@H](C=O)NC(=O)[C@H](CC(C)C)NC(=O)[C@H](CC(C)C)NC(=O)OCc1ccccc1 (Cbz-Leu-Leu-[Nva]-aldehyde) | 0.833 µM (active) | –
59 | CC(=O)[C@]1(O)Cc2c(O)c3c(c(O)c2[C@@H](O[C@H]2C[C@H](N)[C@@H](O)[C@H](C)O2)C1)C(=O)c1ccccc1C3=O | 0.105 µM (active) | –
60 | CO[C@@H]1[C@@H](O)[C@H](O)[C@@H](n2c3c(Cl)cccc3c3c4c(c5c6cccc(Cl)c6[nH]c5c32)C(=O)NC4=O)O[C@@H]1CO | 0.935 µM (active) | –
61 | CCN(CC)CCNC(=O)c1c(C)[nH]c(C=C2C(=O)Nc3ccc(F)cc32)c1C | 15.2 µM (active) | –
62 | NC1=N[C@H]2[C@H](CS[C@H]2CCCCC(=O)O)N1 | – | 32% [at 16.1 µM] (inactive)
63 | c1coc(CNc2ncnc3nc[nH]c23)c1 | – | -0.796% (inactive)
64 | CCCNC(=O)[C@H]1O[C@H]1C(=O)N[C@H](C(=O)N1CCC[C@@H]1C(=O)OC)C(C)CC (some centres undefined) | 3.32 µM (active) | –
65 | CC[C@@]1([C@@H]2O[C@@H]([C@H]3O[C@@](O)(CO)[C@H](C)C[C@H]3C)C[C@H]2C)CC[C@H]([C@]2(C)CC[C@]3(C[C@H](O)[C@@H](C)[C@@H]([C@@H](C)[C@@H](OC)[C@H](C)C(=O)O)O3)O2)O1 | 0.204 µM (active) | –
66 | CC(=O)O[C@@]12CO[C@H]1C[C@H](O)[C@@]1(C)C(=O)[C@H](O)C3=C(C)[C@@H](OC(=O)C(O)[C@@H](NC(=O)OC(C)(C)C)c4ccccc4)C[C@@](O)([C@@H](OC(=O)c4ccccc4)[C@@H]21)C3(C)C (some centres undefined) | – | -22.5% (inactive)
67 | N#Cc1cc(NC(=O)Nc2nnc(-c3ccncc3)s2)ccc1-c1cn[nH]c1 | – | -2.94% (inactive)
68 | C=C1C(=O)O[C@H]2[C@@H]1CCC(C)=CCC[C@@]1(C)O[C@@H]21 | 1.87 µM (active) | –
69 | C[C@H](NCc1ccc2c(c1)nc(NC(=O)c1ccc(-c3cn[nH]c3)s1)n2CCc1ccccc1)C(C)(C)C | 5.9 µM (active) | –
70 | CCCCCCCN(CC)CCCC(O)c1ccc(NS(C)(=O)=O)cc1 (centres undefined) | – | -11.8% (inactive)
71 | O=C(O)C[C@H](O)C[C@H](O)C=Cc1c(C2CC2)nc2ccccc2c1-c1ccc(F)cc1 | 3.32 µM (active) | –
72 | O=C(CCCCCCC(=O)Nc1cccnc1)NO | 1.87 µM (active) | –
73 | O=C(C=CC#Cc1cccc(NS(=O)(=O)c2ccccc2)c1)NO | 1.32 µM (active) | –
74 | C=C(C)[C@@H]1CC[C@]2(C(=O)O)CC[C@]3(C)[C@H](CC[C@@H]4[C@@]5(C)CC[C@H](O)C(C)(C)[C@@H]5CC[C@]43C)[C@@H]12 | – | 10.7% (inactive)

— PubChem BioAssay (NCATS)
